From PubChem
aSyn UTR act: Activators via SNCA 5'UTR binding, MLPCN | alpha-synuclein 5'UTR reporter, activators screen | activity score, % (tested at 7.5 µM), hits read low | 7.1% of 300,000 active | AID 1814, 2009; in the data active = activity score below about -60%
Numbers without * were called inactive. The list is a sample of the results.

SMILES	aSyn UTR act
O=C(NC(C(=O)c1ccccc1)N1CCOCC1)c1ccccc1 (stereo unspecified)	-66.7*
COc1ccccc1CC(=O)Nc1cc2oc3ccccc3c2cc1OC	-129.2*
COc1ccc(-c2nc3nc(C)cc(C)n3n2)cc1	-134.6*
O=C(Nc1ccc([N+](=O)[O-])cc1)Nc1ccc2c(c1)OCCO2	-92.0*
Fc1cccc2sc(N3CCCCC3)nc12	-116.0*
O=C(CSCc1ccccc1)Nc1ccc(F)c(F)c1	-136.1*
CCOc1cc(/C=N/O)ccc1OCc1ccc(C)cc1	-68.0*
Cc1ccc(C=Nc2ccccc2C(=O)Nc2ccccc2)cc1	-77.2*
O=C(NC(=S)Nc1cc(Cl)ccc1O)c1cccc(Br)c1	-80.9*
O=C(Nc1ccc2c(c1)OCO2)c1ccc(CN2CCOCC2)cc1	-104.0*
CCOC(=O)N1CCN(C(=O)CSCc2ccccc2)CC1	-82.8*
Cc1cc(C)n(-c2nc(-c3ccc(Cl)cc3)cs2)n1	-93.1*
CC(=O)c1cccc(NC(=O)NC2CCCCCCC2)c1	-70.5*
Cc1cccc(-c2nc(C#N)c(NCC3CCCO3)o2)c1 (stereo unspecified)	-112.0*
Cc1ccn2cc(-c3cccc(NC(=O)c4ccccc4)c3)nc2c1	-81.9*
COC(=O)c1cc(Br)ccc1-c1ccc(/C=N/n2nnnc2N)o1	55.1
CC(C)c1ccc(NC(=S)NCc2cccs2)cc1	-85.7*
Cc1ccc(Nc2nc(=O)c3cccnc3s2)cc1	-228.0*
O=C(NNc1nc(-c2ccc(Br)cc2)cs1)c1ccco1	-105.1*
O=[N+]([O-])c1cccc(/C=C/c2ccncc2)c1	-65.5*
O=C(Nc1ccccn1)c1cc2ccccc2cc1O	-103.8*
CCc1ccc(NC(=O)c2cnc3scc(C)n3c2=O)cc1	-246.7*
COc1cccc(NC(=O)c2ccco2)c1	-115.6*
O=C1c2sc3nc4n(c(=O)c3c2CCC1Br)CCCCC4 (stereo unspecified)	-179.6*
Cc1ccsc1/C=N/Nc1nc2ccccc2[nH]1	-213.3*
SMILES	aSyn UTR act
Cc1ccc(N=C(c2cccs2)N2CCOCC2)cc1	-65.8*
Cc1ccc(NC2(C#N)C(=O)Nc3ccccc32)cc1C (stereo unspecified)	-89.1*
N/C(=N\OC(=O)Nc1ccccc1)c1ncc([N+](=O)[O-])s1	-94.2*
CCOc1ccc2c(c1)OC(c1ccc(OC)cc1)(C(F)(F)F)NC2=O (stereo unspecified)	96.1
O=C(Nc1ccc2nc(-c3ccco3)[nH]c2c1)c1cccs1	-190.4*
O=C(c1ccc(Cl)cc1)c1cc([N+](=O)[O-])ccc1N1CCOCC1	117.6
O=[N+]([O-])c1ccc(Cl)c(/C=N/NC(=S)Nc2ccccc2)c1	-79.3*
CCC(Oc1ccccc1)C(=O)N1CCC(C(N)=O)CC1 (stereo unspecified)	-71.1*
COc1ccc(Oc2nnc(C)c3ccccc23)cc1	-175.2*
COc1cc2c(cc1NC(=O)C(C)Sc1cccc[n+]1[O-])oc1ccccc12 (stereo unspecified)	-241.2*
Cc1ccc(N=Cc2cc(C)n(C3CCCC3)c2C)cc1	-155.0*
CCCCCNc1nc(-c2ccccc2)cs1	-168.5*
CC(=O)Nc1sc(N/N=C\c2cccc(Cl)c2)nc1-c1cccs1	-82.0*
Cc1cc(NC2CCCC2)n2ncc(-c3ccccc3)c2n1	59.9
Cc1nc2nc(N)nn2c(C)c1C/C=C/c1ccccc1	46.3
Cc1ccc(NC(=O)C2=NNC(=O)CC2)cc1F	-74.9*
Cc1ccc(NC(=O)c2cccs2)cc1	-145.2*
COc1ccc(Nc2ccc(OC)cc2)cc1	-104.6*
Cc1cc(C)nc(NC(=O)CSc2nc3ccccc3s2)n1	-203.1*
Cc1cc(C)n(-c2nncc(-c3ccccc3)n2)n1	-75.8*
OC(COc1ccc(-c2ccccc2)cc1)CN1CCOCC1 (stereo unspecified)	-72.8*
CSc1nnc2c(n1)c(C)nn2-c1ccc(C)cc1	-179.7*
CS/C(N)=N/N=C/c1c(O)ccc2ccccc12	-175.3*
COCCNC(=O)c1cc(-c2ccc(Cl)c(Cl)c2)on1	-78.0*
CCOc1ccc(Oc2ccc(C(F)(F)F)cc2N)cc1	-87.0*
SMILES	aSyn UTR act
c1coc(-c2nnc(NC3=NCCC3)o2)c1	-70.4*
COc1cc2c(c(OC)c1OC)-c1ccc(N(C)CC(OC)OC)c(=O)cc1[C@@H](NC(C)=O)CC2	84.1
S=C(N/N=C/c1ccc2ncccc2c1)Nc1cccnc1	59.0
COc1cccc(Cn2c(NCc3cccnc3)nc3c2c(=O)n(C)c(=O)n3C)c1	71.3
Cc1nc(NC(=O)c2ccccc2)sc1-c1csc(Nc2ccc(Cl)cc2)n1	-64.6*
CC(=O)c1c(C)[nH]c(C2=NNC(=NC(C)(C)C)SC2)c1C	-96.9*
COc1ccc(OC)c(-c2cc(C(=O)Nc3c(C)nn(Cc4ccc(Cl)cc4)c3C)no2)c1	58.3
